Sampled rows, rich in hits. Any-hit rate of the full collection: about 3.8%.
HT1080 IDH1KD tx: toxicity to HT-1080 IDH1 knockdown cells (counter line); HT-1080 IDH1 knockdown viability, ATP luminescence, 48 h; Potency, µM (titrated, usually from 46.1 µM), inactives show at the highest dose activity, negative = toxicity, hits mostly cytotoxic; 360,000 compounds, 2% hits; AID 686971;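 note: 0% = DMSO wells and -100% = cell-free medium wells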
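Luminescent ATP read-out (CellTiter-Glo, 10 min at room temperature) after 48 h compound exposure at 37 °C gave viability of IDH1-knockdown HT-1080 cells. Activity was normalised to DMSO and cell-free wells, then fitted as concentration-response curves.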
ATXN viability: viability counter-screen for ATXN expression inhibitors; Potency, µM (series often up to 56.7 µM), actives largely listed as cytotoxic; 400,000 compounds, 0.49% hits; S2 cells (HEK-293 line with an ATXN2-luciferase reporter) viability, CellTiter-Fluor protease fluorescence, 24 h; AID 651635; note: nearly all actives have a fitted effect of over 40% in size
ATXN2 expr inh: ATXN2 expression inhibition; HEK-293 ATXN2-luciferase reporter, luminescence, 24 h; Potency, µM (titrated, usually from 57 µM), for the others: at the top dose activity change, negative = inhibition, actives largely listed as inhibitors; 360,000 compounds, 0.72% hits; note: % is set by controls: 0 for no effect and ±100 for the full control effect; nearly all actives have a fitted effect of over 55% in size
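qHTS (up to 57 uM final) was run with 24 h compound exposure of reporter cells at 37 °C. Each well was multiplexed: SteadyGlo luminescence measured ATXN2-luciferase expression after a fluorogenic Gly-Phe-AFC viability readout (25 uM final).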
HT1080NT lethal: kills 2HG-producing HT-1080-NT fibrosarcoma cells; HT-1080-NT fibrosarcoma viability, CellTiter-Glo ATP luminescence, 48 h; Potency, µM (highest dose often 46.1 µM), inactives show at the highest dose activity, negative = less viability, actives largely listed as cytotoxic; 360,000 compounds, 1.6% hits;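 note: NT is the 2HG producing partner of a matched IDH1 knockdown line; 0% = DMSO-treated cells and -100% = media-only wells without cells; nearly all actives have a fitted effect of over 55% in size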
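Viability of the 2HG-overproducing fibrosarcoma line after 48 hours of compound exposure at 37 degrees C was determined by luminescence with CellTiter-Glo, and concentration-effect curves were then fitted and categorized.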
HepG2 viability: HepG2 cytotoxicity, counter-screen for TGF-b inhibitors | Potency, µM (doses to about 46.1 µM), inactives show at the top dose activity change, negative = cytotoxicity, hits mostly cytotoxic | 410,000 compounds, 0.76% hits | HepG2 CAGA-GFP viability, ATP luminescence, 18 h
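HepG2 CAGA-GFP cells (1000/well, DMEM with 1% FBS) received compound, then TGF-beta at 500 pg/mL final, and were incubated 18 hours at 37 degrees C. Viability was read by CellTiter-Glo luminescence. Media-only wells were set as complete cell-killing and DMSO as no toxicity.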
TGFb SMAD3 inh: blocks TGF-b signaling | HepG2 CAGA-GFP TGF-b/SMAD3 reporter, GFP fluorescence, 18 h; TGF-beta stimulated, 500 pg/mL final | Potency, µM (top dose mostly 46.1 µM), inactives show at the highest dose activity, negative = inhibition, actives largely listed as inhibitors | 410,000 compounds, 1.2% hits; note: % is set by controls: 0 for no effect and ±100 for the full control effect; nearly all actives have a fitted effect of over 65% in size
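Inhibition was scored as loss of TGF-beta-induced (500 pg/mL final, 18 hours, 37 degrees C) GFP in HEPG2 cells carrying a CAGA-GFP reporter, in DMEM with 1% FBS. Well GFP was summed per cell; Activity was normalised to unstimulated and stimulated DMSO wells, then concentration-response fitting.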
* marks the source's active call; other numbers are inactive results; i = inactive; ? = inconclusive; · = not tested or not shown; ! = not confirmed by another sample. Calls come from the whole dose curve; as a rule, active = well fitted curve in the direction sought with a large enough effect; inconclusive = small, poorly fitted or top-dose-only effect, or another doubt; inactive = no such curve, though single readings can be large; an effect the other way counts as inactive or inconclusive. Potency is the fitted concentration of half-maximal effect.

SMILES	HT1080 IDH1KD tx	ATXN viability	ATXN2 expr inh	HT1080NT lethal	HepG2 viability	TGFb SMAD3 inh
O=C(C[n+]1cccc2cc(Cl)ccc21)c1ccc(Br)cc1	·	·	·	·	-53%	?
CC[n+]1c(/C=C/Nc2ccccc2)sc2ccccc21	-19%	i	-26%	-9%	-18%	-15%
Cc1ccccc1CN1[C@@H](CC2CCCCC2)COCCS1(=O)=O	-14%	?	-33%	-8%	11µM*!	11µM*
CN(C)c1ccc2nc3ccc(=O)cc-3sc2c1	?	i	·	?	-104%	?
COc1ccccc1C(CC(=O)Nc1ccc(Cl)cc1)c1ccc(OC(C)C)cc1 (stereo not drawn)	-17%	i	1%	-14%	-14%	3%
COc1ccc(NC(=O)CCS(=O)(=O)c2nc(-c3cccs3)cc(C(F)(F)F)n2)cc1	·	·	·	·	-89%	10µM*
COc1cc(OC)c(OC)cc1CN1CCCC(c2nc(C)ncc2-c2ccc(F)cc2)C1 (stereo not drawn)	·	i	·	·	·	·
CS(=O)(=O)c1nc(-c2ccccc2)cc(-c2ccccc2)c1C#N	?	·	?	23µM*	2%	-1%
CC(C)c1ccc(CN2CCC3(CCC(CNC(=O)c4ccn(C)n4)O3)CC2)cc1 (stereo not drawn)	·	i	·	·	·	·
COc1ccccc1-c1sc2cc3c(cc2c1-c1ccc(OCCN2CCCCC2)cc1)OCO3	?	?	?	?	10µM*	?
COC(=O)c1c(C)[nH]c(C(=O)CSc2ncnc3sc(-c4ccccc4)cc23)c1C	-4%	i	-18%	-3%	4µM*	-13%
CCN(CC)CCNCc1ccc(-c2ccc(Cl)cc2)o1	?	i	-23%	16µM*	-32%	-1%
CC1=C([N+](=O)[O-])C(c2cccc(Br)c2)C2=C(N1)c1ccccc1C2=O (stereo not drawn)	1.3µM*	?	?	1.3µM*	-32%	?
Cc1ccc(-c2csc3nc[nH]c(=S)c23)cc1	?	?	-18%	?	-23%	0%
CC1(C)C(C=C(Cl)Cl)C1C(=O)Nc1ccc([N+](=O)[O-])cc1 (stereo not drawn)	?	i	?	23µM*	-94%	?
CCOc1cc(CNC2CCCC2)cc(Cl)c1OCc1ccccc1	?	?	-16%	21µM*	-116%	0%
c1ccc(-c2nnc(-c3ccccn3)nn2)nc1	-13%	i	1%	-9%	-46%	-10%
CCCCN(CC)Cc1ccc(CNC(=S)Nc2c(C)cc(C)cc2C)o1	-7%	?	-13%	4%	-22%	-4%
C=CS(=O)(=O)c1c2cc(OC)ccc2nc2ccc(OC)cc12	?	·	?	?	14µM*	?
COc1ccc(C)c2sc(N(CCCN(C)C)C(=O)CS(=O)(=O)c3ccc(F)cc3)nc12	-24%	i	-24%	18µM*	-31%	-26%
O=C(NN=Cc1ccc2c(c1)OCO2)NN=Cc1ccc2c(c1)OCO2	-30%	i	27%	-23%	-28%	4%
CNc1ccc(/C=C/c2ccccc2)cc1	·	·	·	·	-33%	-24%
Cc1cccc(Cn2ncc(Cl)c(Cl)c2=O)c1	7.1µM*	·	?	13µM*	-91%	?
COc1ccc(C(=O)c2sc(Nc3ccccc3)nc2N)cc1OC	?	·	?	?	-13%	13µM*
COc1cc(C2NC(=O)N(C)C3=C2C(=O)N(c2ccccc2)C3)ccc1O (stereo not drawn)	·	?	3%	·	-32%	-11%
SMILES	HT1080 IDH1KD tx	ATXN viability	ATXN2 expr inh	HT1080NT lethal	HepG2 viability	TGFb SMAD3 inh
COc1ccc(CCNC(=O)c2ccc(Cn3c(=O)c4ccccc4n(Cc4cccc(F)c4)c3=O)cc2)cc1OC	·	28µM*	?	·	-8%	?
CCN(c1ccccc1)S(=O)(=O)c1ccc(C(=O)Nc2cccc(NC(C)=O)c2)cc1	-6%	?	6%	-5%	-20%	-11%
CCOC(=O)C1=C(Cc2ccc(F)cc2)C(=O)c2ccccc2C1=O	10µM*	?	?	18µM*	-58%	27%
Nc1nc(N)c2cc(S(=O)(=O)c3ccc4ccccc4c3)ccc2n1	3.3µM*	i	·	8.2µM*	-75%	?
Nc1c(C(=O)Nc2ccc(OC(F)(F)F)cc2)nnn1Cc1ccccc1	·	?	9%	·	-6%	-7%
COC(=O)c1ccc(-n2c(/C=C\c3cccc(Br)c3)nc3ccccc3c2=O)cc1	·	·	·	·	-28%	-21%
O=C(N/N=C/c1ccc([N+](=O)[O-])cc1)c1cccc2cc[nH]c12	-4%	i	·	-1%	-5%	-4%
CCOc1ccc2nc(N3CCCC(C(=O)NCCCN4CC(C)CC(C)C4)C3)sc2c1 (stereo not drawn)	?	?	-27%	16µM*	-95%	?
COc1cc(N(C)C)ccc1/C=C1\C=Cc2ccccc21	·	·	·	·	-29%	-3%
COc1cc2c(NC3CCN(C)CC3)nc(N3CCCN(C)CC3)nc2cc1OCCCC(C)C	·	·	·	·	3.5µM*	2.8µM*
O=C(COc1ccccc1)NC(=S)N1CCc2ccccc21	3%	i	50%	-1%	-1%	5%
O=C(NCCNC(=O)c1cc(OCC(F)(F)F)ccc1OCC(F)(F)F)Nc1cccc(C(F)(F)F)c1	-25%	i	-23%	-15%	-41%	?
Clc1cccc(Cc2c(-c3ccco3)nc3c4ccccc4ccn23)c1	?	?	61%	?	·	·
O=C(Nc1nnc(C(F)(F)F)s1)C1COc2ccccc2O1 (stereo not drawn)	23µM*	i	14%	?	-38%	?
COc1ccc(/C=C2/C(=O)OCc3cc(OC)c(OC)cc32)cc1	2.3µM*	?	?	3.3µM*	-3%	3%
OC(c1ccc2c(c1)CN(Cc1cccc3nccnc13)CCO2)C1CCCCC1 (stereo not drawn)	·	i	·	·	·	·
OC(c1ccccc1)(c1nc(/C=C/c2ccccc2)cs1)C(F)(F)F (stereo not drawn)	?	i	-36%	?	-114%	22µM*
COc1ccc(C(=O)C[n+]2ccc(Cl)c3ccc(Cl)cc32)cc1	·	·	·	·	7%	0%

Screening results as filed in PubChem.
